# Calls of active or inactive are those of the source.
# What was measured:
# [1] = tested on: Human papillomavirus type 1a protein E7 (residues 44-93); test: small molecules binding HPV E7 44-93 – biochemical, small-molecule microarray, residues 44-93, 635 nm fluorescence, primary screen (AID 1108); conditions: fluorescence 635 nm, higher = more signal;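 further: E7 fragment applied at 1 µg/mL in TBST for 1 h at 4 C; score combines spot fluorescence with its signal to noise ratio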
# [2] = hepatitis C replication reporter changes, two-sided – Huh7 cells, luciferase reporter, HCV replication inhibitor project, primary screen (AID 1109); conditions: Huh7 HCV replicon luciferase reporter, 48 h; higher = more signal;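 further: huh7 hepatoma cells harbouring a luciferase neomycin HCV replicon reporter; luciferase luminescence as measure of HCV replicon replication; test concentration not given here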
# [3] = molecular target: Left-right determination factor 2 (Homo sapiens) (UniProt O00292); test: small molecules binding LEFTY2 protein – biochemical, small-molecule microarray, 635 nm fluorescence scan, primary screen (AID 1110); conditions: higher = more signal
# [4] = molecular target: Calmodulin-1 (Homo sapiens) (UniProt P0DP23); test: small molecules binding calmodulin-1 with EGTA – biochemical, small-molecule microarray, Cy5-labelled CALM1, profiling panel (AID 1111); conditions: Cy5-CALM1 binding fluorescence, higher = more signal;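 further: labelled calmodulin applied in Tris saline Tween buffer holding calcium plus EGTA and DTT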
# [5] = molecular target: Calmodulin-1 (Homo sapiens) (UniProt P0DP23); test: small molecules binding Ca-loaded calmodulin-1 – biochemical, small-molecule microarray, Cy5-labelled CALM1, plus calcium, artefact control for SMM control-protein annotation, profiling panel (AID 1112); conditions: Cy5-CALM1 binding fluorescence, higher = more signal;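 further: score merges spot fluorescence with signal to noise from triplicate slides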
# [6] = probe aWnt5a binding to arrayed compounds – biochemical, biotinylated probe, 635/667 nm fluorescence, primary screen (AID 1113); conditions: small-molecule microarray, higher = more signal;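 further: score merges 667 nm fluorescence intensity with signal-to-noise per printed feature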
# [7] = probe aShh binding to arrayed compounds – biochemical, biotinylated probe, 635/667 nm fluorescence, primary screen (AID 1114); conditions: small-molecule microarray, higher = more signal;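 further: probe is biotin-labelled aShh protein from a stem cell growth factor screen; measures binding of labelled protein to compounds printed on the slide; score merges feature fluorescence at 667 nm with signal-to-noise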
# [8] = probe aNog binding to arrayed compounds – biochemical, biotinylated probe, 635/667 nm fluorescence, primary screen (AID 1115); conditions: small-molecule microarray, higher = more signal;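 further: probe is biotinylated aNog protein used at 0.15 µg/mL for 1 h at 4 C; z-score combines 667 nm fluorescence of each spot with its signal to noise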
# [9] = molecular target: Torsin-1A-interacting protein 1 (Homo sapiens) (UniProt Q5JTV8); test: compound microarray binding of lysate hLAP1 – cell lysate, small-molecule microarray, COS7 lysate, 635/667 nm fluorescence, primary screen (AID 1116); conditions: 635 nm fluorescence, higher = more signal
# [10] = molecular target: Alpha-bungarotoxin (Bungarus multicinctus) (UniProt P60615); test: compounds binding labelled alpha-BTX control protein – biochemical, small-molecule microarray, Alexa647 label, 635/667 nm fluorescence, artefact control for SMM control protein annotation, profiling panel (AID 1117); conditions: alpha-BTX-A647 binding fluorescence, higher = more signal
# Albumin (Bos taurus) = Albumin (Bos taurus) (UniProt P02769); test: compounds binding labelled BSA control protein – biochemical, small-molecule microarray, Alexa647 label, 635/667 nm fluorescence, artefact control for SMM control protein annotation, profiling panel (AID 1118); conditions: BSA-A647 binding, fluorescence 635 nm, higher = more signal;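 further: score merges 667 nm emission intensity and signal-to-noise per printed compound spot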
# [11] = probe aXIP binding to arrayed compounds – biochemical, NeuroSMM set, 635/667 nm fluorescence, primary screen (AID 1119); conditions: small-molecule microarray, higher = more signal, called active from +8 up or from −8 down;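 further: probe is the protein aXip251-270 applied at 1 µg/mL to compound-printed slides; binding of probe to printed compounds measured as 667 nm fluorescence plus signal to noise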
# [12] = probe aNOTCH3 binding on compound microarray – biochemical, small-molecule microarray, 635/667 nm fluorescence, primary screen (AID 1120); conditions: higher = more signal;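 further: probe is a biotin-tagged antibody raised against NOTCH3 rather than NOTCH3 protein; score merges spot fluorescence near 667 nm with spot signal to noise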
# [13] = probe aNOTCH2 binding on compound microarray – biochemical, small-molecule microarray, 635/667 nm fluorescence, primary screen (AID 1121); conditions: higher = more signal;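 further: score merges feature fluorescence read at 667 nm with its signal to noise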
# [14] = molecular target: Carbonic anhydrase 2 (Homo sapiens) (UniProt P00918); test: compounds binding carbonic anhydrase 2 – biochemical, small-molecule microarray, Alexa647-labelled CAII, profiling panel (AID 1122); conditions: CAII-A647 binding fluorescence, higher = more signal
# [15] = COS7 lysate on small-molecule microarray, probe aHis, 635 nm (AID 1123); conditions: COS7 cell lysate, fluorescence, higher = more signal;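 further: z-score combines 667nm fluorescence intensity with signal-to-noise per printed compound spot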
# [16] = probe aLAP1 signal on lysate-treated microarray – cell lysate, small-molecule microarray, COS7 lysate, primary screen (AID 1124); conditions: probe aLAP1, fluorescence, higher = more signal;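 further: lysate comes from COS7 cells expressing LAP1 and is applied at 0.3 µg/mL; score merges spot fluorescence near 667 nm with signal-to-noise over triplicate slides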
# Sam68 (KHDRBS1) = test: compounds binding KHDRBS1 protein – biochemical, small-molecule microarray, 635 nm fluorescence, primary screen (AID 1125); conditions: higher = more signal;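 further: score merges 667 nm channel intensity with signal to noise over triplicate slides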
# [17] = tested on: Chordin-like protein 2 (CHRDL2); test: compounds binding chordin-like 2 – biochemical, small-molecule microarray, 635 nm fluorescence, primary screen (AID 1126); conditions: fluorescence 635 nm, higher = more signal;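 further: printed compound slides probed with Chrdl2 protein at 4 µg/mL for 1 h at 4 C; score merges 667 nm emission intensity with signal to noise over three replicate slides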
# [18] = molecular target: Concanavalin-A (Canavalia ensiformis) (UniProt P02866); test: compounds binding concanavalin A lectin – biochemical, small-molecule microarray, Alexa647 label, 635 nm, artefact control for SMM control protein annotation, primary screen (AID 1127); conditions: ConA-A647 binding fluorescence, higher = more signal;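 further: z combines 667 nm emission intensity with signal-to-noise across three replicate slides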
# Sequence of Concanavalin-A (Canavalia ensiformis) (P02866 whole entry, looked up): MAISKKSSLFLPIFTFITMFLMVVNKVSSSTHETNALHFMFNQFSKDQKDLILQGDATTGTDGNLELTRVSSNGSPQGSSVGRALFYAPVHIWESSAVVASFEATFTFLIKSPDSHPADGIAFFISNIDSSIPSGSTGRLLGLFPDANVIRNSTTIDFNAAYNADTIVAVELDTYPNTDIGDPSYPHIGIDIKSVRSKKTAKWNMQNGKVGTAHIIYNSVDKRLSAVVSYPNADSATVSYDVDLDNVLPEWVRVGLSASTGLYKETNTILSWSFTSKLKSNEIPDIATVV
# Sequence of Alpha-bungarotoxin (Bungarus multicinctus) (P60615 whole entry, looked up): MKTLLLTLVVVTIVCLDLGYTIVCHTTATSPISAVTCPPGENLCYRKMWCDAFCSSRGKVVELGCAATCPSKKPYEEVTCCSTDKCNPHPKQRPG
# Sequence of Torsin-1A-interacting protein 1 (Homo sapiens) (Q5JTV8 whole entry, looked up): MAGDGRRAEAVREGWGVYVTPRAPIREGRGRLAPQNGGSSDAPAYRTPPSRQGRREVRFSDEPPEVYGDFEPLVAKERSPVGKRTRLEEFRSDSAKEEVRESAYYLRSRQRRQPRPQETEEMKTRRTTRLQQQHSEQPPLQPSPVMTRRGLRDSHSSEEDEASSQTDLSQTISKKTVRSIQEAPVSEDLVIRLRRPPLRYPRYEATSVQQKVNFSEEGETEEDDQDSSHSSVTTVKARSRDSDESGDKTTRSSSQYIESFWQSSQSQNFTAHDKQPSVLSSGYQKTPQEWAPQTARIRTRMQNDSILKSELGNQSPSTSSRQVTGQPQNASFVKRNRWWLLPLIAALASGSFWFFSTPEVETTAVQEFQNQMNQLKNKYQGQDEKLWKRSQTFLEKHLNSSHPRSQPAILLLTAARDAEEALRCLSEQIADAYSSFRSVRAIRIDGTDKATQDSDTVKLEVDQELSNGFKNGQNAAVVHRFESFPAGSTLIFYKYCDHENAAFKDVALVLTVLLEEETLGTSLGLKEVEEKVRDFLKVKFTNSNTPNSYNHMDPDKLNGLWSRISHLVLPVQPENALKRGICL
# Sequence of Albumin (Bos taurus) (P02769 whole entry, looked up): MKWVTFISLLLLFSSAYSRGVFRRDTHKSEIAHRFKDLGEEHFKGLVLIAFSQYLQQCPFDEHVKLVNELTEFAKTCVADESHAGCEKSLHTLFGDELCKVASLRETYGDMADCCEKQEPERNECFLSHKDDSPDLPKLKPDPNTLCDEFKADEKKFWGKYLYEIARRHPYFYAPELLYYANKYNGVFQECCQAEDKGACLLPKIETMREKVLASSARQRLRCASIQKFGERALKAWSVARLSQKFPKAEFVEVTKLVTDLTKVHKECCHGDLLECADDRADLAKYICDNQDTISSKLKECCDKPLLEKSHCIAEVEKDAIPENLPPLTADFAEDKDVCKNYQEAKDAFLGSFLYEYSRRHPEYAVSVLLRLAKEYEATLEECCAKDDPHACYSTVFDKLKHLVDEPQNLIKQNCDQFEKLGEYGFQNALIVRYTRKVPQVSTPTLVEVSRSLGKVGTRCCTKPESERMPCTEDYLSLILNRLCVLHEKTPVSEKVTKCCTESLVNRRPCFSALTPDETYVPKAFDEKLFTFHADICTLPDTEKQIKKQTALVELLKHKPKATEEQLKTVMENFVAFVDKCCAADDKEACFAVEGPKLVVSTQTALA
# Sequence of Left-right determination factor 2 (Homo sapiens) (O00292 whole entry, looked up): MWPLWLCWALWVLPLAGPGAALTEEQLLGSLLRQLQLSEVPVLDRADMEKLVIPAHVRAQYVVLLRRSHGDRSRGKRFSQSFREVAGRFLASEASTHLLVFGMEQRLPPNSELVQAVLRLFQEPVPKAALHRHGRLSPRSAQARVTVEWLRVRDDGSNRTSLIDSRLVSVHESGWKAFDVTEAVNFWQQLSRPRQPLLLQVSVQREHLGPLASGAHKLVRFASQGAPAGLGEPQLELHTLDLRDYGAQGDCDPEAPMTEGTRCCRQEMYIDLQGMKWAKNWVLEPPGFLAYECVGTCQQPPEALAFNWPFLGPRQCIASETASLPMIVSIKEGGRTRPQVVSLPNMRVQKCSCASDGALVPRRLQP
SMILES,composite z-score [1],z-score [2],composite z-score [3],composite z-score [4],composite z-score [5],composite z-score [6],composite z-score [7],composite z-score [8],composite z-score [9],composite z-score [10],composite z-score (Albumin (Bos taurus)),composite Z-score [11],composite z-score [12],composite z-score [13],composite z-score [14],composite z-score [15],composite z-score [16],composite z-score (Sam68 (KHDRBS1)),composite z-score [17],composite z-score [18]
COCCCNC(=O)[C@]1(CCS(=O)(=O)c2ccccc2)N=C(c2ccc(OCCCO)cc2)O[C@@H]1c1ccccc1CN=[N+]=[N-],0.826,-1.47,0.329,2.49,1.12,0.392,0.536,1.54,2.7,2.16,1.05,0.0933 (inactive),0.271,0.228,0.735,2.79,0.295,1.3,-0.79,1.24
CCOC(=O)C[C@H]1[C@H](OC(=O)c2cc3ccccc3oc2=O)[C@@H](NC(=O)c2ccc(-c3ccccc3)cc2)c2cc(OCCCO)ccc2N1C(=O)c1ccccc1,1.4,-0.659,1.16,0.536,-0.15,-0.0203,0.199,0.161,0.959,0.727,0.551,-0.0549 (inactive),0.242,-0.0971,0.274,0.716,-0.0433,1.32,0.475,0.858
COC1OC[C@]2(C)[C@H]3C4=C(CN2C(=O)OC(C)(C)C)[C@H](C)C(CO)C(CO)C4CC[C@@H]13 (stereo not given in full),1.22,-1.3,-0.134,2.62,1.39,-0.0007,0.605,1.04,2.14,2.39,1.1,0.0112 (inactive),0.239,0.35,0.805,2.88,0.875,1.31,-0.675,1.17
Cc1ccccc1C(O)C1C=CC2C(=O)N(C)C(=O)C2N1N(c1ccccc1)c1ccccc1 (stereo not given),-1.19,-0.247,-0.0024,-0.945,-0.454,0.0737,0.0582,0.387,0.0266,0.305,0.25,0.111 (inactive),0.84,0.473,0.833,-0.266,0.307,-1.29,0.682,-0.752
CCC[C@@H]1C[C@@]1(CCC)[C@@H](NC(=O)OCc1ccccc1)c1ccc(-c2ccccc2)cc1,-0.44,-1.5,-0.484,0.233,1.1,-0.0026,1.42,-0.304,-0.143,-0.899,-0.477,0.572 (inactive),0.112,0.0339,-0.198,0.27,0.643,-0.303,-0.141,-0.914
CC(C)OC(=O)C=C1C[C@@H](c2ccc(C(F)(F)F)cc2)O[C@@H](c2ccc(C(F)(F)F)cc2)O1,1.44,-0.512,-0.467,0.808,0.776,-0.0643,0.536,-0.261,2.25,1.83,0.856,-0.451 (inactive),-0.102,-0.128,0.717,2.61,0.35,0.886,-0.782,1.09
CC(CO)N1C(=O)[C@@H]2[C@H]3C(=O)OCC=C[C@H]3OC23C=CCN(Cc2ccccc2)C(=O)[C@@H]13 (stereo not given in full),-1.13,-0.254,-0.509,-0.216,-0.324,0.206,-0.211,-0.273,-0.5,-0.221,0.407,-0.106 (inactive),-0.308,-0.22,0.905,-0.851,-0.419,-1.17,-0.42,-0.325
COCCCNC(=O)[C@]1(CCS(=O)(=O)c2ccccc2)N=C(c2ccc(OCCCO)cc2)O[C@@H]1c1ccccc1N=[N+]=[N-],1.23,-0.562,-0.0904,2.09,0.893,0.0988,0.203,0.698,-0.342,2.68,1.02,0.778 (inactive),0.486,-0.143,0.569,2.39,0.371,1.31,-0.71,1.18
CO[C@H]1O[C@H](CO)[C@@H](OC(=O)Nc2ccccc2-c2ccccc2)[C@H](OC(=O)Nc2ccc3c(c2)OCO3)[C@H]1OC(=O)Nc1ccc2c(c1)OCO2,1.29,1.54,0.395,0.58,-0.187,-0.0194,0.398,1.19,1.76,1.25,0.902,0.806 (inactive),0.211,-0.103,0.498,2.8,1.11,1.31,0.454,1.06
O=C1C2C=CC(C(O)c3ccc(F)cc3)N(n3cnnc3)C2C(=O)N1Cc1ccccc1 (stereo not given),-0.305,-0.574,-0.856,-0.171,0.451,-0.0781,-0.203,0.146,0.419,-0.39,-0.224,0.878 (inactive),0.0065,-0.14,0.561,0.747,-0.138,-0.256,-0.62,-0.129
COCCOC(=O)N1C(=O)[C@@]2(c3cc(C#CCCO)ccc31)[C@H](c1ccccc1OCCO)N1[C@H](c3ccccc3)[C@H](c3ccccc3)OC(=O)[C@H]1[C@@H]2C(=O)Nc1nc2ccccc2s1,0.323,-1.65,0.558,1.39,0.704,-0.0519,0.173,0.429,1.62,2.29,0.802,0.048 (inactive),0.108,-0.0352,0.729,2.02,0.967,1.29,0.0314,1.09

# Source: PubChem BioAssay
